# Records with an inconclusive call do not appear. A call without a number means that no potency is given here. Activity calls are given as the source filed them. The call rests on the fitted dose curve; in most records, active means well fitted curve in either direction with a large enough effect; inconclusive means small, poorly fitted or top-dose-only effect; inactive means no such curve, though single readings can be large or run the other way.
# Molecular target: Lysosomal alpha-glucosidase (Homo sapiens) (UniProt P10253)
# Experiment: Confirmation of Inhibitors and Activators of Human alpha-Glucosidase From Spleen Homogenate;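 on potency: fluorescence of 4-methylumbelliferone released from a fluorogenic glucopyranoside substrate at pH 5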
# Outline: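 Fluorogenic assay using human spleen homogenate (1 ug) as enzyme source with 1 mM 4-methylumbelliferyl-alpha-D-glucopyranoside, pH 5.0 citrate buffer, 40 min at 37 C. 4-MU read (Ex 365/Em 440) after NaOH/glycine stop; AC50 from Hill fits.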
# Potency means the concentration at half of the fitted maximal effect.
row,Structure (SMILES),Potency
1,CCc1sc(-c2cc3ccc(O)cc3oc2=O)nc1-c1cc(C)ccc1C,inactive
2,CCc1sc(-c2cc3cc(Cl)ccc3oc2=O)nc1-c1ccccc1,inactive
3,CCS(=O)(=O)N1Cc2ccccc2CC1C(=O)Nc1ccc(NC(C)=O)cc1 (stereo unspecified),inactive
4,Cc1ccc2c(=O)c3ccccc3n(CCCN)c2c1C,inactive
5,CCOC(=O)c1c(-c2ccc(-c3ccccc3)cc2)csc1NC(=O)CCN1CCOCC1,inactive
6,COc1ccccc1NC(=O)c1ccc(Br)o1,inactive
7,C(=C/c1ccc2ccccc2n1)/c1ccc2c(c1)OCO2,inactive
8,OCC1NCC(O)C(O)C1O (stereo unspecified),inactive
9,O=S(=O)(c1ccc(Cl)cc1)N1CCN(c2nc(-c3cccs3)nc3ccccc23)CC1,inactive
10,CCOC(=O)C1CCCN(C(=O)CCC(=O)Nc2ccc3nc(N4CCOCC4)cc(C)c3c2)C1 (stereo unspecified),inactive
11,CCCN1CNc2c(c(=O)[nH]c(=S)n2CCc2cccs2)C1,35.5 µM (active)
12,Cc1nnc(SCC(=O)Nc2nsc(-c3ccc(C(C)(C)C)cc3)n2)s1,inactive
13,CCOC(=O)C(CC)(CCC(=O)O)c1csc(Nc2ccc(C)cc2)n1 (stereo unspecified),inactive
14,Cc1cccc2cc3c(NC(=O)c4ccccn4)nn(C)c3nc12,inactive
15,N#Cc1c(-c2cccs2)cc(-c2cccnc2)nc1N,inactive
16,CCN(CC)S(=O)(=O)c1ccc2c(c1)C(=NNc1ccccc1)c1cc(S(=O)(=O)N(CC)CC)ccc1-2,inactive
17,CCCN1CNc2c(c(=O)[nH]c(=S)n2CCc2cccc(Cl)c2Cl)C1,25.1 µM (active)
18,CCCCn1c(N)c(NCC)c(=O)[nH]c1=O,inactive

row,Structure (SMILES),Potency
1,CCCN1CNc2c(c(=O)[nH]c(=S)n2CCc2cccc(Cl)c2)C1,12.6 µM (active)
2,CCCN1CNc2c(c(=O)[nH]c(=S)n2CCc2ccc(OC)cc2OC)C1,15.8 µM (active)
3,O=C1Cc2cc(S(=O)(=O)N3CCN(c4ccc(Br)cc4)CC3)ccc2N1,inactive
4,Cc1nc(SCC(=O)N2CCN(c3ccccc3)CC2)c2oc3ccccc3c2n1,inactive
5,O=C(CSc1ncc(C(F)(F)F)cc1Cl)N1CCN(S(=O)(=O)c2ccccc2)CC1,inactive
6,CC1=C(C(=O)OC(C)C)C(c2cccc([N+](=O)[O-])c2)n2c(cc(=O)[nH]c2=S)N1 (stereo unspecified),inactive
7,O=c1oc2ccccc2cc1-c1nc2c(s1)CCc1ccccc1-2,inactive
8,O=C1Cc2cc(S(=O)(=O)N3CCN(c4ccc(O)cc4)CC3)ccc2N1,6.68 µM [inhibitor] (active)
9,O=Cc1ccc(N2CCN(S(=O)(=O)c3ccc4c(c3)CC(=O)N4)CC2)cc1,4.61 µM [inhibitor] (active)
10,COc1ccc(CCn2c3c(c(=O)[nH]c2=S)CN(Cc2ccccc2)CN3)cc1OC,11.2 µM (active)
11,Cc1ccccc1S(=O)(=O)N1CCOCC1,inactive
12,O=C(c1ccccc1)N1CCN(C(=O)c2ccccc2)CC1,inactive
13,Cc1c(OCC(F)(F)F)ccnc1CS(=O)c1nc2ccccc2[nH]1 (stereo unspecified),inactive
14,CCCn1c(N)c(CC)c(=O)[nH]c1=O,inactive
15,CC(=O)c1ccc(N2CCN(S(=O)(=O)c3ccc(N4CCCC4=O)cc3)CC2)cc1,inactive
16,Cc1cccc(-n2c(N)cc(=O)[nH]c2=S)c1C,inactive
17,CC1CCc2c(nc3ncnn3c2N2CCN(c3ccccc3F)CC2)C1 (stereo unspecified),inactive
18,O=C(O)c1cc2c(ccc3ccccc32)o1,inactive

# From PubChem BioAssay AID2113 (National Center for Advancing Translational Sciences (NCATS), 2009)
